Reference: PubChem BioAssay AID1347416 (National Center for Advancing Translational Sciences (NCATS), 2020)
Out of some 4,100 compounds screened, about 1,600 (39%) were called active. About 25% were inconclusive and are not listed. Calls follow the shape of the dose curve; as a rule, active = well fitted inhibition curve with a large enough effect; inconclusive = small, poorly fitted or top-dose-only effect; inactive = no such curve, though single readings can be large or run the other way. Some of the results follow.

assay: qHTS Validation assay for Inhibitors of Plasmodium falciparum Dd2 growth in vitro; also: nearly all actives have a fitted effect of over 70% in size; conditions: P. falciparum Dd2 in RBCs, SYBR Green growth, 72 h; series mostly up to 28.7 µM
Outline: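 P. falciparum Dd2-infected red blood cells (2.5% hematocrit, 0.3% parasitemia) grown 72 h at 37 °C under 5% O2 with compounds in a titration, 29 uM to 0.5 nM final. Growth read as SYBR Green-1 fluorescence after ~16 h lysis; artesunate 300 nM as positive control.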
Potency is read from the fitted curve at half-maximal effect.

Row | Structure (SMILES) | Potency
1 | CCCN1CCN(CCCNC(=O)c2ccc3c(c2)sc2nc(-c4ccc(OCC)cc4)cn23)CC1 | 4.22 µM (active)
2 | O=C(Cc1ccccc1)N1CCCC2(CC(c3ccccn3)=NO2)C1 (centres undefined) | inactive
3 | Cc1noc(C)c1-c1cc2cc(CN(C)C)oc2c(NCCOc2ccccc2)n1 | 15.3 µM (active)
4 | Cc1nn2c(c1-c1ccccc1[S+](C)(=O)[O-])N(CCC(C)C)CCC2 | 9.68 µM (active)
5 | CN1CC2(CCN(S(=O)(=O)c3ccc(C#N)cc3)CC2)CC1C(=O)N1CCOCC1 (centres undefined) | inactive
6 | Cc1cc(NC(=O)CN2CCN(c3ccc(O)cc3)CC2)no1 | 4.73 µM (active)
7 | CC(C)N1C(=O)C(CC(=O)N(C)Cc2cccnc2)=C2CCCCC21 (centres undefined) | inactive
8 | COC[C@H]1CCCN1[C@@H]1[C@H](O)[C@H](CO)O[C@@H]1CN(Cc1cccc(Cl)c1)Cc1cccc(Cl)c1 | 10.6 µM (active)
9 | CCOC(=O)C1=C(C)N=c2s/c(=C\c3ccc(OCC(=O)O)cc3)c(=O)n2C1c1ccccc1OC (centres undefined) | inactive
10 | COc1cc(NC(=O)c2nnn(Cc3ccc(F)cc3)c2N)cc(OC)c1 | inactive
11 | Cc1cc(NC2C3CC4CC(C3)CC2C4)n2nnnc2n1 (centres undefined) | inactive
12 | CCc1cc(=O)n(CC(=O)Nc2ccccc2OC)c(-c2ccccc2)n1 | inactive
13 | CC1CCN(c2ccc(C(=O)NCc3ccco3)cc2[N+](=O)[O-])CC1 | 6.68 µM (active)
14 | Cc1ccc(C)c(-c2[nH]ncc2CN2CCCC(CO)(CCc3ccccc3)C2)c1 (centres undefined) | inactive
15 | O=C(NC1=C(Nc2ccc(F)cc2)C(=O)c2ccccc2C1=O)c1ccc(Cl)cc1 | 0.842 µM (active)
16 | CCN1c2cc(C(=O)Nc3ccc4c(c3)CCC4)ccc2C(=O)N2CCCCC21 (centres undefined) | inactive
17 | Cc1ccc(CC(=O)NCc2nnc3c(-c4nc(C(C)C)no4)cccn23)cc1 | inactive
18 | CCCn1nnc(NC(=S)NC(=O)Cc2ccccc2)n1 | inactive
19 | Cn1c2ccc(F)cc2c2nnc(SCCN3CCCCC3)nc21 | 15 µM (active)
20 | O=C(c1ccco1)c1cn(CCOc2ccc(F)cc2)c2ccccc12 | 6.68 µM (active)
21 | CCn1cc(C(=O)O)c(=O)c2cnc(N3CCN(C(=S)Nc4ccccc4)CC3)nc21 | 3.76 µM (active)
22 | O=C(Nc1nc(-c2ccccn2)cs1)Nc1ccc(F)cc1F | 5.31 µM (active)
23 | CC(C)c1cc(C(=O)NC2CCN(c3ncccc3C#N)CC2)n(C)n1 | inactive

Row | Structure (SMILES) | Potency
24 | CC1CC(C)CN(C(=O)CCNC(=O)c2ccccc2Cl)C1 (centres undefined) | inactive
25 | CN1CCOc2c(C(=O)NCCc3cnc[nH]3)cc(-c3ccc(N4CCOCC4)cc3)cc21 | inactive
26 | COCCc1noc([C@@H]2CN(Cc3ccc(C)o3)C[C@H]2CO)n1 | inactive
27 | O=C(NCc1ccco1)c1cc(-c2ccncc2)nc2ccccc12 | 5.96 µM (active)
28 | CN(C)c1cccc(Nc2cc3c(cn2)CN(Cc2ccccc2)CCN3)c1 | 13.7 µM (active)
29 | COc1ccc2nc3cc(Cl)ccc3c(Nc3cc(C(C)C)c(O)cc3C)c2c1 | 0.266 µM (active)
30 | COc1cccc(NC(=O)N[C@H]2C[C@@H](c3nc(C)no3)N(C)C2)c1 | 17.2 µM (active)
31 | O=C(NN1C(=O)C2C(C1=O)C1C=CC2C12CC2)c1cccnc1 (centres undefined) | inactive
32 | Cc1ccccc1OCCn1cc(C(=O)c2ccco2)c2ccccc21 | 5.31 µM (active)
33 | CCCC(O)c1nc2ccccc2n1CCCCOc1ccc(OC)cc1 (centres undefined) | 15 µM (active)
34 | CCN1CCN(Cc2ccc(NC(=O)c3cc(NC(=O)c4cncc(-c5ccc(C#N)cc5)c4)cc(OC)c3)cc2C(F)(F)F)CC1 | 0.596 µM (active)
35 | COc1ccc(/C=C\c2onc(C)c2S(=O)(=O)N2CCC(C(=O)Nc3ccc(C)cc3C)CC2)cc1 | 0.842 µM (active)
36 | O=C(CC[C@@H]1CNC(=O)[C@@H]2C[C@H](NC(=O)Nc3cccc(Cl)c3)CN12)NCc1cccnc1 | inactive
37 | O=c1[nH]c(N2CCOCC2)nc2c1CCN(Cc1ccccc1C(F)(F)F)CC2 | 4.73 µM (active)
38 | c1cnc(N2CCOCC2)c(OC2CCNC2)n1 (centres undefined) | 7.5 µM (active)
39 | CCN(CC)CCNc1ccnc2cc(Cl)ccc12 | 0.211 µM (active)
40 | O=S(=O)(c1ccc2ccccc2c1)N1CCN(C(=S)Nc2ccc(F)c(Cl)c2)CC1 | 1.06 µM (active)
41 | Cc1cc(C)cc(NC(=O)NCc2c(-n3cccc3)sc3c2CCCC3)c1 | inactive
42 | CC1=C(C(=O)Nc2ccccc2)C(c2cc(Br)ccc2F)n2ncc(C(=O)Nc3ccccc3)c2N1 (centres undefined) | 1.68 µM (active)
43 | COc1ccc(C(=O)Nc2cc(-c3nc4ccccc4s3)ccc2OC)cc1 | inactive
44 | O=C(Nc1nnc(SCc2ccc(F)cc2)s1)c1ccccn1 | 8.41 µM (active)
45 | O=C(Nc1cccnc1)c1cc(-c2cccnc2)nc2ccc(Br)cc12 | 2.66 µM (active)
46 | CCc1cc2c(Sc3nc4ccccc4s3)ncnc2s1 | 1.5 µM (active)

Row | Structure (SMILES) | Potency
47 | COCCN1C(=O)c2ccccc2C(C(=O)Nc2nc3ccccc3[nH]2)C12CCCC2 (centres undefined) | 4.22 µM (active)
48 | Cc1cc(Nc2ccc(C)c(C)c2)n2nc(C)nc2n1 | 4.73 µM (active)
49 | O=C(O)c1ccc(S(=O)(=O)N(Cc2cccs2)CC2CCCO2)cc1 (centres undefined) | inactive
50 | Cc1cccc(Oc2nc(-c3ccccn3)nc3ccccc23)c1 | 7.5 µM (active)
51 | CCOCCCNc1nc2cc(OC)c(OC)cc2c2nc(-c3ccccc3)nn12 | 0.211 µM (active)
52 | O=C(NCc1ccc(Cl)cc1)C1CCN(S(=O)(=O)c2cccc3nonc23)CC1 | inactive
53 | COc1ccc(-c2noc(-c3cccn3CC(=O)Nc3cc(C)ccc3C)n2)cc1F | inactive
54 | CCOc1ccc(S(=O)(=O)Nc2ccc3oc4c(c3c2)CC(C)CC4)cc1 (centres undefined) | inactive
55 | Cc1cc(CN2CCC(CO)(Cc3ccccc3Cl)CC2)cc(C)c1O | 16.8 µM (active)
56 | N=c1c2c3c(sc2ncn1Nc1ccccc1)CCC3 | 3.35 µM (active)
57 | CCCc1cc(=O)oc2cc(C)cc(OC(C)C(=O)NCC(O)c3ccccc3)c12 (centres undefined) | 0.842 µM (active)
58 | COc1cc2c(cc1OC)CN(C(=O)c1ccco1)CC2 | inactive
59 | CCCCN(C(=O)c1ccco1)c1nnc(-c2cc(OC)c(OC)c(OC)c2)s1 | 2.99 µM (active)
60 | CCOC(=O)c1ccc2c(c1)[C@@H]1C=CC[C@@H]1[C@H](c1cccc(OC)c1OC)N2 | 2.66 µM (active)
61 | CCOCCCNC(=O)CN1C(=O)c2c(c3ccccc3n2C)C1c1ccc(OC)cc1 (centres undefined) | inactive
62 | COc1ccc(C2C=C(c3ccc(F)cc3)Nc3nc(-c4ccc(Cl)cc4)nn32)cc1 (centres undefined) | 0.75 µM (active)
63 | CCN1CCN(c2nc(SC)nc3sc4c(c23)CC(C)(C)OC4)CC1 | inactive
64 | Cc1ccc2oc(=O)n(CCOc3ccccc3C)c2c1 | 4.73 µM (active)
65 | COc1ccc(NC(=O)O[C@@H]2CC[C@]3(C)C(CC[C@@H](O)[C@H]3CC(=O)NCc3ccccc3OC)[C@]2(C)CO)cc1 (some centres undefined) | 6.68 µM (active)
66 | Cc1ccccc1CNC(=O)CC1C(=O)NCCN1Cc1c(F)cccc1Cl (centres undefined) | inactive
67 | c1ccc(-c2nc(N3CCCCCC3)c3ccccc3n2)nc1 | 1.68 µM (active)
68 | CCOc1ccc(NC(=O)c2ccc(-c3nnc4ccc(NC(=O)C5CC5)cn34)cc2)cc1 | 2.99 µM (active)
69 | COc1ccccc1NC(=O)Cn1c(=O)n(CCC(=O)NCC2CCCO2)c(=O)c2cc(OC)c(OC)cc21 (centres undefined) | inactive

Row | Structure (SMILES) | Potency
70 | Cc1ccc(-c2nc(CN3CCCC3=O)no2)cc1 | inactive
71 | O=C(NC(c1ccc(Cl)cc1)c1cc(Cl)c2cccnc2c1O)c1cccnc1 (centres undefined) | 5.96 µM (active)
72 | CCN(CC)CCC(c1ccc(N(C)C)cc1)c1c(O)cc(OC)cc1OC (centres undefined) | 3.35 µM (active)
73 | CCCOC(=O)c1ccc(-c2c(C)noc2-c2ccc(OC)cc2O)o1 | 1.88 µM (active)
74 | CCN(Cc1ccccc1)Cc1c(O)ccc2oc(C)c(C(=O)Nc3ccccc3C)c12 | 4.73 µM (active)
75 | OCCNc1nc(Nc2ccc(Br)cc2)nc2ccccc12 | 2.66 µM (active)
76 | CC1=C(CC(=O)c2ccc(Cl)cc2)C(=O)c2ccccc2C1=O | 0.211 µM (active)
77 | CCOC(=O)C1=Nc2ccccc2C1=[N+]=[N-] | 4.22 µM (active)
78 | Cc1ccsc1CN1CCC(C(=O)N2CCCCCCNC(=O)CC2)CC1 | inactive
79 | COc1ccc(NC2=C(c3ccc(OC)cc3)C(=O)c3ccccc32)cc1 | 5.96 µM (active)
80 | O=C1NCCCCCCN(C(=O)C2CCC2)[C@H]2C[C@H](c3nc(-c4cccnc4)no3)C[C@@H]12 | inactive
81 | O=C(NCCNc1ccnc2cc(Cl)ccc12)c1ccccc1F | 1.68 µM (active)
82 | CCCN1C(CC(C)C)=NS(=O)(=O)c2cc(NC(=O)c3ccco3)ccc21 | 7.5 µM (active)
83 | CC(=O)N1Cc2ccccc2CC2(CCN(CC3CCOCC3)C2)C1 (centres undefined) | inactive
84 | N=c1ccn(Cc2ccc(Cl)cc2Cl)cc1 | 8.41 µM (active)
85 | Cc1ccc(C)c(OCCn2cc(C(=O)c3ccco3)c3ccccc32)c1 | 5.31 µM (active)
86 | COc1ccc(CCNc2ncnc3c2cnn3-c2ccc(F)cc2)cc1 | inactive
87 | CCc1ccc2c(c1)cc(CN(C(=S)Nc1cccc(C)c1)C1CC1)c1nnnn12 | 3.35 µM (active)
88 | NC(Cc1ccccc1)C(=O)N1CCC2(CC1)CN(C(=O)c1ccc(Cl)cc1)CCO2 (centres undefined) | 0.842 µM (active)
89 | O=C(c1cc2cc(Br)ccc2[nH]1)N1CCc2ccccc21 | inactive
